# From PubChem
# IL-1B inflam inh = inhibitors of inflammasome signaling (IL-1 beta secretion); THP-1 LPS/ATP IL-1B secretion, AlphaLISA, 16 h; active compounds read low; activity change, % at 57.5 µM; actives 4.7% (n = 360,000); AID 743279; in the data active means activity change below about -50%; inconclusive means mostly about -30% to -49%; further: on the % scale 0 is the no-effect control and ±100 the full control effect
#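 THP-1 cells pretreated 1 hr with compounds (up to 57.5 uM final), then stimulated with LPS (250 ng/mL final) plus ATP (1.25 mM final); secreted IL-1B measured by AlphaLISA after 16 hr, decreased signal indicating inhibition.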
# DT40 TDP1 no CPT = qHTS for Inhibitors of human tyrosyl-DNA phosphodiesterase 1 (TDP1): qHTS in cells in absence of CPT; DT40 Tdp1-/- hTDP1 cells, no CPT, ATP luminescence, 48 h; Potency, µM (highest dose often 46.2 µM), for the others: top-dose activity change, negative = growth inhibition, hits mostly inhibitors; actives 15% (n = 420,000); AID 686978, 2013; further: potency means the concentration at half of the fitted maximal effect; on the % scale 0 is the no-effect control and ±100 the full control effect; nearly all actives have a fitted effect of over 55% in size
#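 DT40 Tdp1-/-;hTDP1 cells, no CPT (DMSO vehicle only), 400 cells/well; compounds pin-transferred; ≥48 hr, 37 °C; CellTiter-Glo 30 min RT dark, luminescence read.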
# HepG2 tox = HepG2 cytotoxicity, counter-screen for TGF-b inhibitors | HepG2 CAGA-GFP viability, ATP luminescence, 18 h | Potency, µM (highest dose often 46.1 µM), without a hit: at the highest dose activity change, negative = cytotoxicity, usual class: cytotoxic | actives 0.76% (n = 410,000); further: potency means the concentration at half of the fitted maximal effect
#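 HepG2 CAGA-GFP cells (1000/well, DMEM with 1% FBS) received compound, then TGF-beta at 500 pg/mL final, and were incubated 18 hours at 37 degrees C. Viability was read by CellTiter-Glo luminescence. Media-only wells were set as complete cell-killing and DMSO as no toxicity.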
# TDP1 block = inhibitors of human tyrosyl-DNA phosphodiesterase TDP1. Q9NUW8. recombinant TDP1, AlphaScreen DNA substrate cleavage. Potency, µM (series often up to 130 µM), for the others: at the highest dose activity change, negative = inhibition, most hits filed as inhibitors. actives 0.28% (n = 350,000). AID 485290; further: potency means the concentration at half of the fitted maximal effect; on the % scale 0 is the no-effect control and ±100 the full control effect; nearly all actives have a fitted effect of over 40% in size
# Target sequence (Q9NUW8 whole entry, looked up): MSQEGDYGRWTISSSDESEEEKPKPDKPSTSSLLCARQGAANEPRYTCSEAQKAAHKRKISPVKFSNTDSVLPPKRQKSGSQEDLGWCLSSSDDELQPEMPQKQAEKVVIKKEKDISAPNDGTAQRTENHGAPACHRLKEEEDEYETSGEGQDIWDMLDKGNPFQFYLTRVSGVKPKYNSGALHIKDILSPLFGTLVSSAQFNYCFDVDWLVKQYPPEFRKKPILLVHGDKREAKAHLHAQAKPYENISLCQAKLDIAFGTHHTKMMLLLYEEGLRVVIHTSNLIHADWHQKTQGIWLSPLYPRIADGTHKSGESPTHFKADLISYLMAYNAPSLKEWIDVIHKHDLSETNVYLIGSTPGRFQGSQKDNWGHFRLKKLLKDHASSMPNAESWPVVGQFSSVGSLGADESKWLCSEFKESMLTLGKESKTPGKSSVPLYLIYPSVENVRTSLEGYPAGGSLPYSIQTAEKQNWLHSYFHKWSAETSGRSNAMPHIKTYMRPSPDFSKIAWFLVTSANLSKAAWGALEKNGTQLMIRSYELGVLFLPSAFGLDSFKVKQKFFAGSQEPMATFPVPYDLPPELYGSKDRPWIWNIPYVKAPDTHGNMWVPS
#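 Recombinant E. coli-expressed Tdp1 (1 nM) preincubated with compound 15 min at RT, then 5'-biotin/3'-phosphotyrosine-FITC DNA substrate (15 nM) added for 5 min. AlphaScreen beads (10 ug/ml) added, 10 min RT; tyrosine-FITC cleavage read as signal loss.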
# DT40 TDP1 CPT = growth inhibition of DT40 Tdp1-/-;hTDP1 cells with camptothecin (screen for TDP1 inhibitors); chicken DT40 Tdp1-/-;hTDP1 cells + 20 nM CPT, ATP luminescence, 48 h; Potency, µM (top dose mostly 46.2 µM), without a hit: at the highest dose activity change, negative = growth inhibition, actives largely listed as inhibitors; actives 12% (n = 420,000); AID 686979; further: potency means the concentration at half of the fitted maximal effect; on the % scale 0 is the no-effect control and ±100 the full control effect; nearly all actives have a fitted effect of over 55% in size
#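 Chicken DT40 Tdp1-/- cells stably complemented with human TDP1 were seeded at 400 cells/well in medium containing 20 nM camptothecin, exposed to pin-transferred compounds, and grown at 37 °C for at least 48 hr. Viability was read as ATP luminescence.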
# TGFb SMAD3 inh = inhibitors of TGF-b signaling | HepG2 CAGA-GFP TGF-b/SMAD3 reporter, GFP fluorescence, 18 h; TGF-beta stimulated, 500 pg/mL final | Potency, µM (titrated, usually from 46.1 µM), without a hit: at the top dose activity, negative = inhibition, hits mostly inhibitors | actives 1.2% (n = 410,000) | AID 588855; further: potency means the concentration at half of the fitted maximal effect; on the % scale 0 is the no-effect control and ±100 the full control effect; nearly all actives have a fitted effect of over 65% in size
#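 HEPG2 CAGA-GFP, 1000 cells/well; 2 h settle, 37 C; cpd via pin tool; TGF-b 500 pg/mL final; 18 h, 37 C; GFP imaging ex488/em500-530; %Activity normalised to -TGF-b and +DMSO controls; CRC fit, curve class.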
# An asterisk follows results filed as active; ? = inconclusive; / = no result shown; [ ] = another dose, or the depositor's remark. In the library only some 19% were active in any assay of this set; here they are far more common. Unless noted, the call rests on the fitted dose curve; in most records, active means well fitted curve in the direction sought with a large enough effect; inconclusive means small, poorly fitted or top-dose-only effect, or another doubt; inactive means no such curve, though single readings can be large; an effect the other way counts as inactive or inconclusive.
SMILES,IL-1B inflam inh,DT40 TDP1 no CPT,HepG2 tox,TDP1 block,DT40 TDP1 CPT,TGFb SMAD3 inh
COC(=O)c1c(C)oc(C)c1S(=O)(=O)NCc1ccc(OC)cc1,-7.1,-23.3%,-6.2%,2.6%,-6.4%,-7.0%
CC(=O)Nc1cccc(NC(=O)C(=O)c2cn(CC(=O)N3CCCCC3)c3ccccc23)c1,-2.6,?,-3.8%,4.6%,23.1µM*,-9.5%
CN(CCO)C(=O)c1cn(C2CCN(Cc3c(F)cccc3Cl)CC2)nn1,/,-8.9%,/,/,-16.2%[9.04 µM],/
CCCCNC(=O)N(O)C1N(/N=C/c2ccccc2OC)C(=S)SC1(C)C (centres undefined),-17.3,-19.9%,-15.7%,/,-2.9%,?
N#C/C(=C\c1c(F)cccc1Cl)c1nn(-c2ccccc2)c(-n2cccc2)c1C#N,/,?,5.2%,5.0%,?,-21.0%
COC(=O)c1cc(=O)n(Cc2ccc3c(c2)OCO3)c(=Nc2ccc(F)cc2)s1,-9.1,?,-25.9%,9.2%,?,-0.5%
Cc1ccc(S(=O)(=O)Nc2ccc(Cl)cn2)cc1C,5.8,-6.0%,-7.0%,/,7.3%,0.3%
COC(=O)c1cnc(Oc2ccc(NC(=O)NC(=O)c3c(OC)cccc3OC)cc2)cc1C(F)(F)F,47.2,1.3µM*,4.6%,-5.9%,1.16µM*,?
O=C1C(Cc2ccccc2)Nc2ncnc(N3CCOCC3)c2N1Cc1ccccc1 (centres undefined),-4.2,-16.4%,-0.2%,2.2%,-14.8%,0.0%
O=C(O)[C@@H]1C[C@@H](C(=O)O)N1,/,-12.8%,/,5.6%,-15.7%,/
CCNC(=S)N(CCCN(C)C)Cc1cc2cc3c(cc2[nH]c1=O)OCCO3,-13.4,1.2%,-2.7%,/,-2.6%,2.4%
Cc1cccc(NC(=O)c2nc[nH]c2C(=O)N2CCN(C(=O)OC(C)(C)C)CC2)c1,-2.0,?,0.1%,1.9%,20.6µM*,-9.8%
CCc1ccc(S(=O)(=O)c2nnn3c2nc(N(CC)Cc2ccccc2)c2cc(Cl)ccc23)cc1,/,16.4µM*,-2.8%,-3.9%,9.2µM*,-5.2%
CCOc1ccc2c(c1)c(=O)c(S(=O)(=O)c1ccccc1)cn2CC(=O)Nc1ccccc1OC,/,-31.0%,3.1%,9.0%,4.8%,-10.7%
COc1cc(/C=C2\C(=O)ON=C2c2ccccc2)cc(OC)c1OC,-116.7*,16.4µM*,0.3%,-1.5%,?,-8.8%
O=C(O)CSCC(=O)Nc1ccc(Cl)cc1C(F)(F)F,35.6,17.5%,6.5%,-3.6%,2.4%,4.6%
COc1ccc(-c2cccc([C@H]3[C@@H]4C=CC[C@@H](C)[C@@H]4C(=O)N3Cc3ccccc3)c2)cc1,-23.2,20.6µM*,-31.4%,-2.4%[56.1 µM],23.1µM*,?
Cc1ccc2c(c1)=N/C(=N\c1[nH]c(O)c3ccccc13)N=2,-102.1*,3.66µM*,-92.8%,/,4.11µM*,?
O=C1c2ccccc2-c2nnc(-c3ccc(F)cc3)cc21,12.7,9.2µM*,-10.7%,-7.7%,?,-8.9%
Cc1cccc(CCN2C(N(C)C)=NC[C@@H]2C)c1,19.7,?,0.5%,-4.2%,?,1.0%
O=C1c2[nH]nc(-c3ccccc3O)c2C(c2ccc(Cl)cc2)N1Cc1ccco1 (centres undefined),/,?,15.8µM*,14.7%,16.4µM*,?
CC(=O)Nc1ccc(S(=O)(=O)NCCC(=O)OCC(=O)c2cc(C)ccc2C)cc1,-15.2,-21.2%,-8.5%,-8.1%[0.505 µM],0.4%,-26.7%
COc1ccc(-c2cnc3c(NC(C)=O)cc(-c4ccc(C(=O)N5CCOCC5)cc4)cn23)cc1OC,?,23.1µM*,-13.8%,/,?,-4.3%
CCN(CC(=O)NC(C)C)C(=O)[C@@H](NC(=O)c1ccco1)C(C)C,-2.4,-10.3%,-11.1%,-1.2%,19.4%,0.0%
Cc1oc2ncn(C)c(=O)c2c1C(=O)N1CCN(c2cccc(C(F)(F)F)c2)CC1,/,-18.3%,8.2%,-7.4%,-18.5%,1.7%
SMILES,IL-1B inflam inh,DT40 TDP1 no CPT,HepG2 tox,TDP1 block,DT40 TDP1 CPT,TGFb SMAD3 inh
COC(c1ccccc1Br)C(C)/C=C/CCO (centres undefined),/,/,/,-2.6%[21 µM],/,/
Cc1cccc(NC(=O)Nc2ccccn2)c1C,24.6,7.7%,-1.2%,/,-23.3%,13.4%
N#Cc1c(-n2ncnc2-c2ccc(Br)cc2)sc2c1CCCCC2,/,?,-2.3%,4.8%[12.3 µM],?,-2.5%
N/C(=N/OC(=O)c1ccc(Cl)cc1)c1ncc([N+](=O)[O-])s1,-6.0,20.6µM*,-22.5%,/,16.4µM*,?
OCC[C@@H]1C[C@H](O)[C@@H](O)[C@@]2(CCCc3ccccc3O2)O1,14.4,-3.0%,-14.5%,/,-5.3%,23.7%
NC(=O)C1=C[C@@H](c2ccc(Br)cc2)C[C@@H](OCCCCO)O1,-3.5,-20.9%,4.4%,2.6%,-2.6%,?
COc1cccc(NC(=O)COC(=O)c2c(C)nn(-c3ccccc3)c2C)c1,-56.3*,-23.6%,-6.1%,1.4%,?,-19.3%
COc1cc(/C=C/C(=O)Nc2ccc3[nH]c(=O)[nH]c3c2)cc(OC)c1OC,-72.1*,2.4%,-1.5%,1.2%,3.3%,-3.4%
C/C=C1\COC(C(=O)NCc2ccncc2)(C(F)(F)F)C=C1C=C1CCCCC1 (centres undefined),94.9,?,-26.6%,14.4%,?,10µM*
CN(C(=O)c1ccc(NC(=O)Cc2cccc(NC(=O)C3CCCN(C(=O)C4CCC4)C3)c2)cc1)C1CCCC1 (centres undefined),18.4,?,-16.0%,2.2%,0.184µM*,-17.0%
CCOc1ccc(C(=O)NCC(=O)N2CCCC2)cc1,26.4,-25.1%,-3.4%,9.2%,7.2%,-4.5%
C/C=C/c1cccc(-c2nc(C(=O)NC3CCC3)cc3c2[C@H](CCO)N(S(=O)C(C)(C)C)C3)c1 (some centres undefined),-19.0,?,3.7%,/,?,?
COc1ccc(-c2csc(NC(=O)C3CC(=O)N(Cc4ccccc4)C3)n2)cc1OC (centres undefined),-59.1*,?,-2.2%,7.3%,?,0.0%
COc1c2c(cc(O)c1C(C)=O)OC(C)(C)C=C2,-13.4,-11.9%,6.0%,/,-8.4%,-6.5%
CC(=O)Nc1c(-c2ccccc2)nc2ccc(Cl)cn12,3.1,6.0%,-0.5%,/,-6.5%,2.3%
Cc1ccc(NC(=O)CCN2C(=O)c3ccccc3Sc3ncccc32)c(Cl)c1,/,18.4µM*,-25.9%,5.1%,18.4µM*,-29.4%
CCCC(=O)C1=C(O)C(C(=O)OC)C(C)(C)CC1=Nc1ccc(OC)cc1 (centres undefined),-14.7,20.6µM*,-1.7%,1.6%,?,-6.5%
FC(F)C(F)(F)c1cc(-c2ccc(Cl)cc2)n[nH]1,/,18.4µM*,-130.6%,6.0%,18.4µM*,?
Cc1ccc(NC(=O)c2sc3ncnc(N4CCN(c5ccccn5)CC4)c3c2C)c(C)c1,?,18.4µM*,-24.1%,4.7%,?,-13.3%
Cc1nn(-c2cc(C(F)(F)F)ccc2Cl)c2nc(C(F)(F)F)[nH]c(=O)c12,13.7,-3.3%,6.0%,6.7%,-26.7%,?
COc1ccccc1NC(=O)CSC1=Nc2ccccc2C2=NC(CCC(=O)NCc3cccs3)C(=O)N12 (centres undefined),/,?,-27.6%,4.4%,?,-21.5%
